Tg IFNy HTS = T. gondii growth inhibition with IFN-gamma, primary screen, cell-based; Toxoplasma gondii growth in IFN-gamma-treated host cells; active compounds read low; activity change, negative = inhibition, % (no concentration beside the values); 3.8% of 69,000 active; AID 1259416, 2018; in the data active means activity change below about -70%, passing the limit was not always enough;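 further: host cells are HeLa cells infected with Toxoplasma gondii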
Active calls of the source: *; i = inactive; ! = repeats disagree. Shown is part of a subset that was picked to be rich in hits.

SMILES	Tg IFNy HTS
Cc1c(Cl)cccc1NC(=O)c1cc2cccnc2n(Cc2ccc(F)cc2)c1=O	145.6
O=C(NCc1ccc(F)cc1)c1cc2cccnc2n(Cc2ccccc2F)c1=O	45.6
C#C[C@]1(O)C=C[C@H]2[C@@H]3CCC4=CC(=O)CC[C@@H]4[C@H]3CC[C@@]21CC	-80.9*
COc1ccc(C(=O)c2c(C)n(CCN3CCOCC3)c3cc(I)ccc23)cc1	7.4
CC1Cc2cc(C(O)CN3CC=C(c4ccc(F)cc4)CC3)ccc2O1 (stereo not drawn)	60.5
O=C(Nc1cccc(C(F)(F)F)c1)c1cc2cccnc2n(Cc2ccc(Cl)cc2)c1=O	9.3
CC(=O)OC1CN2CCC1CC2 (stereo not drawn)	12.4
COc1cc(N2CCCC3(CCN(CC(C)C)C3)C2)ncn1 (stereo not drawn)	23.4
CCc1ccc(NC(=O)c2c(O)c3cccnc3n(Cc3ccccc3)c2=O)cc1	29.7
Cc1cc(NC(=O)c2cc3cccnc3n(Cc3ccc(F)cc3)c2=O)ccc1Br	44.2
O=C(NCc1c(F)cccc1F)c1cc2cccnc2n(Cc2ccc(Cl)cc2)c1=O	23.1
CCN(CC)C(C)C(=O)c1ccccc1 (stereo not drawn)	20.7
CC(=O)[C@H]1CC[C@H]2[C@@H]3CC[C@H]4C[C@H](O)CC[C@]4(C)[C@H]3C(=O)C[C@]12C	17.5
CN1CC2(CCN(Cc3ccccn3)CC2)CC1COCC1CC1 (stereo not drawn)	-0.1
CNC(=O)CN1CCOCC12CCN(c1ccc(C)nn1)CC2	-0.8
O=C(Nc1ccccc1Cl)c1c(O)c2cccnc2n(Cc2ccccc2)c1=O	24.8
Cc1cc(Br)ccc1NC(=O)c1cc2cccnc2n(Cc2ccc(F)cc2)c1=O	55.2
C[C@]12CC[C@H]3[C@@H](CCC4=CC(=O)CC[C@@H]43)[C@@H]1CC[C@@H]2O	-76.2*
Cc1c(C(=O)c2cccc3ccccc23)c2cccc3c2n1[C@H](CN1CCOCC1)CO3	-90.1*
NC1CCN(c2cccnc2)C1 (stereo not drawn)	12.8
Cc1ccc(NC(=O)c2c(O)c3cccnc3n(Cc3ccccc3)c2=O)cc1C	94.1
C[N+]1(C)CCc2cc3c(cc2[C@H]1C1OC(=O)c2c1ccc1c2OCO1)OCO3 (stereo partly drawn)	15.1
COc1ccccc1CNC(=O)c1cc2cccnc2n(Cc2ccccc2F)c1=O	10.8
OCCN1CCOC2C(Cn3ccnc3)CCC21 (stereo not drawn)	2.4
Cc1ccc(NC(=O)c2c(O)c3cccnc3n(Cc3ccccc3)c2=O)c(F)c1	138.5
SMILES	Tg IFNy HTS
C=CCN1CC[C@@H]2[C@@H]1CCN2c1ncc(F)cn1	2.8
c1cnc(N2CCO[C@H]3CN(Cc4cccs4)C[C@@H]32)nc1	-71.1*
CO[C@@H]1CCN(Cc2ccoc2)[C@H]2CN(Cc3ccncc3)C[C@@H]12	-1.9
O=C(Nc1ccc(F)cc1)c1cc2cccnc2n(Cc2ccccc2F)c1=O	101.3
Cc1ccc(C2(CN3C[C@@H]4C[C@@H](C3)c3cccc(=O)n3C4)CCNCC2)nc1	7.0
C[C@@H]1O[C@@H](O[C@@H]2C=C3CCC4C(CC[C@]5(C)[C@@H](c6ccc(=O)oc6)CC[C@]45O)[C@@]3(C)CC2)C(O)C(O)[C@H]1O (stereo partly drawn)	-79.7*
Cc1ccc(NC(=O)c2cc3cccnc3n(Cc3ccc(F)cc3)c2=O)cc1	85.0
C[C@]12CCC(=O)C=C1CCC1C2CC[C@@]2(C)C1CC[C@@H]2O (stereo partly drawn)	-87.5*
CCC1CN(Cc2cc(F)c(OC)c(Cl)c2)CCN1C(C)C (stereo not drawn)	11.0
CCc1nc(C)cc(NCCC23CCCN2CCC3)n1	-3.5
CN1Cc2ccccc2[C@@H]2c3cccc4[nH]cc(c34)C[C@H]21	-78.1*
O=C(NCC1CC1)c1c(O)c2cccnc2n(Cc2ccccc2)c1=O	-91.7*
c1ccc(CN2CCOC3(CCN(c4ncccn4)CC3)C2)cc1	1.4
Cc1ccc(F)c(NC(=O)c2c(O)c3cccnc3n(Cc3ccccc3)c2=O)c1	71.0
COC[C@H]1CCC[C@]12CN(Cc1c(C)noc1C)CCO2	20.7
O=C(NCc1cccs1)c1c(O)c2cccnc2n(Cc2ccccc2)c1=O	-110.5*
O=C(c1ccno1)N1C[C@@H]2CCN[C@@H]2C1	12.8
O=C(Nc1cccc(F)c1)c1cc2cccnc2n(Cc2ccccc2F)c1=O	82.4
COC1C(O)CC(OC2C(O)CC(OC3C(O)CC(OC4CCC5(C)C(CCC6[C@@H]5CC(O)C5(C)C(C7=CC(=O)OC7)CCC65O)C4)OC3C)OC2C)OC1C (stereo partly drawn)	-77.0*
Clc1ccc(C23CNCC2C3)cc1Cl (stereo not drawn)	14.8
O=C(c1cccc(Cl)c1)C1CCCN(C2CCCCC2)C1 (stereo not drawn)	-3.2
O=C(CCc1cccnc1)N1C[C@@H](c2ccccc2)[C@@H]2[C@H]1C1CCN2CC1	0.0
O=C(NCc1ccccc1Cl)c1c(O)c2cccnc2n(Cc2ccccc2)c1=O	-108.2*
O=C(NCc1ccc(F)cc1)c1c(O)c2cccnc2n(Cc2ccccc2)c1=O	-99.1*
CN1CCO[C@H]2CN(c3ncccn3)C[C@@H]21	-6.3
Cc1ccc(NC(=O)c2c(O)c3cccnc3n(Cc3ccccc3)c2=O)cc1F	29.7
Cc1nccc2c1[nH]c1ccccc12	0.5

Bioassay records as filed in PubChem BioAssay.
